# The whole screen tested about 290,000 compounds, of which about 3,000 (1%) were called active. No stated cut-off is given here; in the data, active means inhibition mostly above about 36% (no sharp cut-off); inactive means mostly below about 34%. This excerpt belongs to a sample that is enriched for actives.
# Experiment: NOD1 signaling inhibitors, primary screen, cell-based, luminescence, uHTS (AID 1578);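 further: HEK-293T reporter cells stimulated with the NOD1 agonist gamma-tri-DAP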
# Conditions: NOD1-driven NF-kB luciferase reporter cells, at 4 µM, active compounds read high
row,Compound,inhibition
1,C[n+]1c(/C=C/c2ccc(O)cc2)ccc2ccccc21,-15.4% (inactive)
2,Cc1nn2c(SCC(=O)c3cccs3)cc(C(C)(C)C)nc2c1-c1ccccc1,5.2% (inactive)
3,COc1ccccc1S(=O)(=O)N1CCC(C(=O)O)(c2ccccc2)CC1,14.5% (inactive)
4,COc1cc(/C=C(\C#N)c2nc3ccccc3[nH]2)cc(OC)c1O,6.4% (inactive)
5,Cc1ccccc1COC(=O)c1cc([N+](=O)[O-])ccc1N1CCOCC1,-37.5% (inactive)
6,CCOC(=O)c1c2c3c(cccc3[nH]c1=O)C(=O)c1ccccc1-2,-40.2% (inactive)
7,O=C(N/C(=C\c1cccs1)C(=O)N1CCOCC1)c1ccco1,-12.2% (inactive)
8,O=C(O)C(Cc1ccccc1)N1C(=O)/C(=C/c2ccccc2)SC1=S (stereo unspecified),40.1% (inactive)
9,COc1ccc(S(=O)(=O)Nc2cc(Sc3ncn[nH]3)c(O)c3ccccc23)cc1,93.1% (active)
10,CC1CC(C)(C)Nc2ccc(N=O)cc21 (stereo unspecified),41.9% (active)
11,Cc1cc(C)c(C)c(S(=O)(=O)NCC(=O)NCC2CCCCC2)c1C,-8.5% (inactive)
12,Brc1cccc(CN2CCCCCC2)c1,-23% (inactive)
13,O=C1CSC(c2cn(-c3ccccc3)nc2-c2ccccc2)N1Cc1ccco1 (stereo unspecified),51.6% (active)
14,O=C(CSc1c(F)c(F)cc(F)c1F)Nc1ccc(C2SCCS2)cc1,-7.2% (inactive)
15,COC(=O)c1ccc2c(c1)C(C)(C)C(/C=C/c1ccc(OC)c(OC)c1OC)=[N+]2C,-8.7% (inactive)
16,COc1ccc(N(C)C(=O)c2cnc(N3CCN(c4ncccn4)CC3)c3ccccc23)cc1,-20% (inactive)
17,COc1ccc(N=C2SC(C(=O)Nc3ccc(OC)cc3)CC(=O)N2CCN2CCOCC2)cc1 (stereo unspecified),-18.8% (inactive)
18,CC1CN(C(=O)CN2C(=O)c3ccccc3C2=O)CC(C)O1 (stereo unspecified),-11.2% (inactive)
19,O=c1c(Cl)c(N2CCOCC2)cnn1-c1nc2ccccc2[nH]1,-19.5% (inactive)
20,CC1(C)Cc2ccccc2-c2nc3n(c(=O)c21)CCS3,-12.8% (inactive)
21,CCOc1ccc(N(CC(=O)O)S(=O)(=O)c2ccc(F)cc2)cc1,22.2% (inactive)

row,Compound,inhibition
1,CC(C)Nc1nnc(SCC(=O)Nc2ccc(F)cc2)s1,-8.4% (inactive)
2,O=C(O)c1ccc2c(c1)ncn2C1CCCCC1,-10.3% (inactive)
3,Clc1cccc(-c2nc(-c3ccccn3)no2)c1,-17.2% (inactive)
4,Cc1ccccc1CN1CCC(Oc2ccc(C(=O)NCc3ccccn3)cc2)CC1,17% (inactive)
5,Cc1ccc(N=Cc2nc(-c3ccc(C)cc3)oc2O)cc1,21.9% (inactive)
6,OC(CNCC1COc2ccccc2O1)COc1ccc(Cl)cc1 (stereo unspecified),-12.2% (inactive)
7,COc1ccc(-n2c(=O)[nH]c3cc(C(=O)NCCc4ccc(Cl)cc4)ccc3c2=O)cc1OC,7.4% (inactive)
8,COC(=O)c1cc(C)sc1NC(=O)CCCC(=O)O,-19.8% (inactive)
9,O=S1(=O)C=C(SCc2cccc(Cl)c2)Nc2ccccc21,21.1% (inactive)
10,Cc1ccc(C(=O)Nc2ncn[nH]2)cc1,-32.8% (inactive)
11,COc1ccc2c(CC(=O)NCCN3C(=O)S/C(=C\c4cccnc4)C3=O)coc2c1,68% (active)
12,NCC(=O)c1cccc2ccc[n+]([O-])c12,-2.6% (inactive)
13,S=C(Nc1ccc(Nc2ccccc2)cc1)Nc1ccccn1,74.1% (active)
14,Cc1ccc(NS(=O)(=O)c2cc(NC(=O)c3cc(=O)[nH]c(=O)[nH]3)ccc2Cl)c(C)c1,12.4% (inactive)
15,Nn1cnnc1N/N=C/c1ccc(Cl)cc1Cl,-3.2% (inactive)
16,Fc1ccc2[nH]c3c(N4CCN(Cc5ccc6c(c5)OCO6)CC4)ncnc3c2c1,58.2% (active)
17,N#Cc1cc(-c2ccccc2)oc1/N=C/c1ccccc1O,49.6% (active)
18,Cc1ccc2c(c1)Oc1ccc(NC(=O)CCl)cc1C(=O)N2,103% (active)
19,C=CCN(CC=C)C(=O)c1ccc(OC2CCN(S(=O)(=O)N(C)C)CC2)cc1,-27.3% (inactive)
20,O=C(CSc1ncn[nH]1)NCCCc1ccccc1,-16.5% (inactive)
21,CCC(=O)Nc1cccc(C2=NOC3(C2)C[C@H](C(N)=O)N(C(=O)Cc2ccc([N+](=O)[O-])cc2)C3)c1 (stereo partly specified),0% (inactive)

row,Compound,inhibition
1,CC(C)n1c(=O)n(CC(=O)NCC2CCCO2)c(=O)c2c3c(sc21)COC(C)(C)C3 (stereo unspecified),-14% (inactive)
2,COc1cc(-c2cc(C(=O)Nc3ccc(O)cc3)c3ccccc3n2)cc(OC)c1OC,6.4% (inactive)
3,CC(C)c1ccc(C(O)c2nc3ccccc3n2C)cc1 (stereo unspecified),76.4% (active)
4,Cc1cc(NC(=O)OC2CCCCC2)ccc1[N+](=O)[O-],-54.1% (inactive)
5,Cc1cc2nc(-c3ccc(SCC(=O)NC(C)C)nc3)[nH]c2cc1C,23.9% (inactive)
6,O=C(Cc1ccc(-c2ccccc2)cc1)NNC(=S)NCc1ccco1,41.4% (active)
7,COc1ccc(CNC(=O)Cn2cncn2)cc1OC,-12.9% (inactive)
8,Cc1ccc(CN2C3CCCC2CC(NC(=O)c2ccc(C)cc2)C3)cc1 (stereo unspecified),-21.4% (inactive)
9,CCCCn1c(Oc2ccc(C(=O)OC)cc2)nc2c1c(=O)n(C)c(=O)n2C,9.2% (inactive)
10,O=C(NCCNC(=O)c1ccco1)c1ccco1,5% (inactive)
11,Cc1ccc(-c2nc(C=Nc3ccccc3)c(O)o2)cc1,-33.7% (inactive)
12,Fc1ccc(NC(=S)Nc2cccnc2)c(F)c1F,-19.1% (inactive)
13,Cc1cccc(NC(=O)C2C3CCC4C(CCC32)C4(Cl)Cl)c1 (stereo unspecified),-38.6% (inactive)
14,CCN1C=C(Cc2cccs2)C2=C(C1)C(c1cccs1)C(C#N)=C(N)O2 (stereo unspecified),30.4% (inactive)
15,CCCCC(=O)Nc1cc(OCC)c(NC(=S)NC)cc1OCC,-5.5% (inactive)
16,COCCNC(=O)/C(C#N)=C/c1nc(N(C)C)n(-c2ccc(F)cc2)c1Cl,-7.8% (inactive)
17,CCOC(=O)c1cnn(-c2nc3sc4c(c3c(=O)[nH]2)CCCC4)c1N,63.7% (active)
18,CCCCCCCC(=O)N/N=C(\C)c1cccnc1,7.8% (inactive)
19,COc1cccc2cc(-c3cc(=O)oc4cc(C)c(OCC(C)=O)cc34)oc12,71.3% (active)
